Source: PubChem BioAssay (National Center for Advancing Translational Sciences (NCATS))
An excerpt weighted towards active compounds, which were near 14% of everything screened.
MARV entry inh = inhibitors of Marburg virus binding or cell entry; Marburg virus pseudotyped entry inhibition, cell reporter; Potency, µM (titrated, usually from 37.8 µM), most hits filed as inhibitors; 1.8% of 300,000 active; calls by dose curve; tested in HEK293 cells
Pf growth 96h = P. falciparum growth inhibition at 96 hours; P. falciparum luciferase reporter growth, 96 h; Potency, µM (series often up to 28.7 µM), usual class: inhibitors; 6.9% of 320,000 active
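Parasite growth measured via integrated firefly luciferase reporter in P. falciparum. Infected erythrocytes at 2% hematocrit, 0.05% parasitemia final were treated 96 hours at 37 C under 5% CO2, and luminescence was read.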
Lassa entry inh = Lassa virus entry inhibition; Potency, µM (highest dose often 37.9 µM), hits mostly inhibitors; Lassa virus pseudotype entry inhibition, cell reporter; AID 540256; 1.2% of 300,000 active; calls by dose curve; tested in HEK293 cells; note: nearly all actives have a fitted effect of over 50% in size
HCMV inh = blocks human cytomegalovirus replication; HFF cells, HCMV-luciferase reporter, 72 h; hits give low values; activity change, negative = inhibition, % at 57.5 µM; 4.5% of 410,000 active; in the data active = activity change below about -60%; inconclusive = no clear call, values can overlap the other calls; inactive = above about -39%
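Screen run at 2 compound doses on HFFs infected with reporter HCMV, MOI 1 PFU/cell. Luciferase activity from cell lysates at 72 h post infection gave inhibition relative to buffer-only and Salinomycin wells.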
HCV inh = HCV inhibition. Huh7.5.1 HCVcc-Cre infection, luciferase reporter, 44 h. Potency, µM (titrated, usually from 41.8 µM), most hits filed as inhibitors. AID 651820. 3.4% of 340,000 active
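Infectious HCV cell culture screen: compound-treated cells (1,000/well, pre-plated 4 h) are infected with HCVcc-Cre at roughly 0.5 moi and grown 44 h. Infection is quantified by luciferase signal after 15 min substrate incubation at room temperature.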
Pf growth 48h = P. falciparum growth inhibition at 48 hours (one generation); P. falciparum luciferase growth in erythrocytes, 48 h; Potency, µM (series often up to 28.7 µM), most hits filed as inhibitors; 5.9% of 310,000 active
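Parasite viability was followed by luminescence of a genomically integrated firefly luciferase. Cultures held 0.1% parasitemia at 2% hematocrit (final), incubated under 5% CO2 at 37 C.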
A number is an active result; 0 = inactive; ? = inconclusive; - = not tested or not shown; [ ] = remark or other dose. Unless noted, calls come from the whole dose curve; as a rule, active = well fitted inhibition curve with a large enough effect; inconclusive = small, poorly fitted or top-dose-only effect, or another doubt; inactive = no such curve, though single readings can be large or run the other way.

SMILES	MARV entry inh	Pf growth 96h	Lassa entry inh	HCMV inh	HCV inh	Pf growth 48h
CC1OC(OC2C(O)CC(OC3C(O)CC(OC4CCC5(C)C(CCC6C5CCC5(C)C(C7=CC(=O)OC7)C(O)CC65O)C4)OC3C)OC2C)CC(O)C1O (stereo not given)	?	-	0.316µM	-97.3	?	-
CCCCn1nc2cc(C(=O)NCc3ccccc3OC)ccc2c1OCC	-	?	-	0	3.5µM	?
Cc1nn(-c2ccccc2)c2c1C(O)n1c(nc3ccccc31)S2 (stereo not given)	?	0	?	0	11µM	1.7µM
Cc1[nH]c2ccccc2c1CC(=O)Nc1ccc(Nc2cccnc2)c(-c2cc(F)cc(F)c2)c1	-	-	-	0	-	-
COc1ccc(-c2nc3scc(CCNC(=O)c4cc(OC)cc(OC)c4)n3n2)cc1	-	-	0	0	-	-
CCC1Sc2ccc(S(=O)(=O)CCC(=O)N3CCc4ccccc43)cc2NC1=O (stereo not given)	0	0	0	0	0	0
Cc1csc(NC(=O)c2cc3c(s2)CCCC3)n1	-	0	-	0	?	?
CCN(Cc1ccccc1)C(c1ccc(C)cc1)c1nnnn1C(C)(C)CC (stereo not given)	?	0	?	0	10µM	13.1µM
Cc1n[nH]c(=O)n(N=Cc2c[nH]c3ccccc23)c1=O	-	-	-	0	-	-
Cc1ccc(S(=O)(=O)CC(=O)N2CCN(c3nc4c(F)cccc4s3)CC2)cc1	-	-	0	0	-	-
COc1ccccc1Cn1ccn(CC(=O)Nc2c(C)cc(C)cc2C)c(=O)c1=O	-	-	?	0	-	-
COc1cccc(NC(=O)NCc2ccc3c(c2)CCN3C(=O)c2ccccc2)c1	-	-	0	0	-	-
CN1CCN(c2ccc(S(=O)(=O)N3CCOCC3)cc2NC(=O)C2CCCCC2)CC1	-	-	-	0	0	-
COc1cc(C(=O)NCC(c2cccs2)N2CCOCC2)ccc1OCc1ccccc1 (stereo not given)	-	-	-	0	-	-
Cc1nc2ncnn2c(N2CCC(C(=O)NC3CCCC3)CC2)c1Cc1ccccc1	0	0	?	0	?	15µM
COc1ccccc1C(=O)N1CCN(Cc2cccnc2)CC1	0	0	0	-	0	0
Cc1nc2ccc(NS(=O)(=O)c3ccc(C)c(C)c3)cc2s1	?	0	0	-88	?	-
CCOC(=O)c1ccc(NC(=O)Cn2c(=O)cc(C(F)(F)F)c3c(C)nn(C)c32)cc1	-	-	0	0	-	-
COc1ccc(/C=N/NC(=O)c2cc(-c3ccc4c(c3)OCO4)n[nH]2)cc1OC	?	11.7µM	0	0	?	?
COc1cc(NC(=O)c2ccc(C)cc2)c(OC)cc1NC(=O)CN1CCCCC1	0	?	0	0	?	?
C/C(CC(c1ccccc1)c1c(O)c2ccccc2oc1=O)=N\NC(N)=S (stereo not given)	?	10µM	0	0	0	?
CCn1cc(CN2CCC(n3nccc3NC(=O)Cc3ccccc3)CC2)cn1	0	10.4µM	0	0	0	0
COc1ccc(N=C2C(=Nc3ccc(OC)cc3)N(c3ccc(OC)cc3)C(=S)N2C)cc1	0	-	?	-	0	5.2µM
Cc1nonc1C(=O)N/N=C/c1ccncc1	-	8.3µM	-	0	0	0
CCN(CC)S(=O)(=O)c1ccc(C)c(NC(=S)N2CCN(c3ccccn3)CC2)c1	?	0	10µM	0	22µM	?
SMILES	MARV entry inh	Pf growth 96h	Lassa entry inh	HCMV inh	HCV inh	Pf growth 48h
C#CCOCCOCCOCCNc1nc(N2CCN(C(=O)CCCCCCCCCCNC(=O)[C@H](CCCCN)n3cc(C)nn3)CC2)nc(N2CCN(C(=O)CCCCCCCCCCNC(=O)[C@H](CCCCN)n3cc(CCCC(=O)O)nn3)CC2)n1	-	?	-	-	0	10µM
COCCN(CCOC)C(=O)CCn1c(=O)oc2ccccc21	?	1.2µM	?	0	?	0
COc1ccc(-c2nc(N)ncc2-c2csc(C)n2)c(O)c1	?	?	0	0	?	0
Cc1ccc(CS(=O)(=O)c2ncc(Cl)c(C(=O)Nc3ccc(OC(F)F)cc3)n2)cc1	?	0	?	-110.8	?	0
COc1ccc(OC)c(N(C(=O)c2ccco2)C(C(=O)NC2CCCC2)c2ccc(N3CCOCC3)cc2)c1 (stereo not given)	?	0	0	0	0	?
Oc1cc2c(cc1O)C1c3ccc(O)c(O)c3OCC1(O)C2 (stereo not given)	-	2.6µM	-	0	0	?
O=C(Cc1ccc([N+](=O)[O-])cc1)Nc1cccc(C(F)(F)F)c1	0	?	0	?	0	0
CN(C)c1ccc(C(=O)N2CCC2(C)C(=O)O)cc1 (stereo not given)	-	-	-	0	-	-
CC(C)(C)n1nnnc1C(c1ccc(Cl)cc1)N(Cc1cccnc1)Cc1ccco1 (stereo not given)	?	0	?	0	?	?
CCOC(=O)c1c(C2CC2)csc1NC(C)=O	0	0	0	-65	?	0
O=C1C=C(N(CCO)Cc2ccccc2)c2ccccc2C1=O	?	0	4.47µM	-	?	3.7µM
Cc1ccc(Nc2nc(NCCO)c3ccccc3n2)cc1C	?	?	0	0	13µM	0.47µM
NC(N)=N/N=C/c1ccccc1	0	0	?	0	0	-
CCN(CC)CCCNCC(=O)Nc1ccc2c(c1)CCC2	-	0	-	0	10µM	?
CCN(CC)C(=O)c1cccnc1	-	0	-	0	-	0
O=C(C[n+]1cc(-c2ccccc2)n2c1CCC2)c1cccs1	?	?	0	0	0	?
C=CCOC(=O)C1=C(C)NC(=O)NC1c1cn(-c2ccccc2)nc1-c1cccs1 (stereo not given)	?	?	?	0	?	14.7µM
COc1cccc2cc(-c3nnc(-c4ccccc4)o3)c(=O)oc12	?	8.3µM	0	0	0	0
Cc1noc(/C=C/c2nn(C)cc2Cl)c1[N+](=O)[O-]	-	?	-	-98	?	?
CCOc1ccc(CNC(=O)CCn2c(=O)oc3ccccc32)cc1OC	0	9.3µM	0	0	0	?
Cc1ccc(Nc2nnc(SCC(=O)c3ccc(O)cc3O)s2)cc1	?	2.1µM	0	0	0	?
Clc1cccc(OCCOCCN2CCNCC2)c1Cl	13µM	-	0	0	?	-
O=C(Cc1ccc(S(=O)(=O)N2CCOCC2)s1)Nc1ccc2c(c1)CCC2	0	-	0	0	?	?
Cc1ccccc1Nc1cc(C)c2c(O)cccc2n1	?	0	0	-89	0[8.37 µM]	?
Cc1ccccc1OCCn1cc(C(=S)N2CCN(C)CC2)c2ccccc21	-	?	-	0	?	?
CC(NC(=O)COc1cc(=O)n(C)c2ccccc12)c1ccc2c(c1)OCCO2 (stereo not given)	0	8.3µM	0	0	0	0
CCC1CN(C(=O)N2CCC(C(=O)NCCCc3ccccc3)CC2)c2ccccc2O1 (stereo not given)	-	-	0	0	-	-
COCCn1c(-c2ccccc2)cnc1SCC(=O)Nc1cccc2ccccc12	?	13.1µM	?	0	0	0
